Measurements from PubChem BioAssay (NCI).
Compounds without any hit were thinned out: in the full panel of roughly 79,000, 15% have a hit. Rule as the data show it: active = growth inhibition above about 70%; inactive = the rest.

Legend:
[1] = NCI Yeast Anticancer Drug Screen. Data for the rad50 strain (AID 155);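 also: 0% = growth of vehicle-only cultures of the same strain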; details: S. cerevisiae rad50 strain growth inhibition; at 50.0 µM; hits give high values
Summary of the method: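 Genetically altered yeast (DNA repair pathway); compound treatment; growth inhibition vs vehicle ctrl.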

[2] = NCI Yeast Anticancer Drug Screen. Data for the mec2-1 strain (AID 157); details: S. cerevisiae mec2-1 strain, at 50.0 µM, hits give high values
Summary of the method: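 Using mec2-1 yeast: add compound, measure growth, express inhibition versus vehicle-treated cultures.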

[3] = NCI Yeast Anticancer Drug Screen. Data for the sgs1 mgt1 strain (AID 161);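 also: 0% = growth of cultures given vehicle only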; details: S. cerevisiae sgs1 mgt1 strain, at 50.0 µM, hits give high values
Summary of the method: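 Yeast cells carrying a defined DNA-repair defect were exposed to test compounds. Growth inhibition was measured relative to vehicle-treated controls.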

[4] = NCI Yeast Anticancer Drug Screen. Data for the cln2 rad14 strain (AID 165);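 also: 0% = growth equal to vehicle treated cultures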; details: S. cerevisiae cln2 rad14 strain, at 50.0 µM, hits give high values
Summary of the method: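 Yeast strain cln2 rad14, bearing defects in cell cycle control and DNA repair, serves as the test system; values reflect growth inhibition compared with vehicle.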

[5] = NCI Yeast Anticancer Drug Screen. Data for the bub3 strain (AID 167); details: S. cerevisiae bub3 mutant strain, at 50.0 µM, hits give high values
Summary of the method: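 Yeast carrying a defined mutation is treated with each compound, and growth is compared with that of vehicle-exposed cells to give inhibition.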

[6] = NCI Yeast Anticancer Drug Screen. Data for the mlh1 rad18 strain (AID 175); details: S. cerevisiae mlh1 rad18 strain growth inhibition; at 50.0 µM; hits give high values
Summary of the method: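 Steps: expose repair-defective yeast to compound; measure growth; express inhibition against vehicle-treated controls.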

Measured: growth inhibition

Nc1n[nH]c(=S)s1
inactive: [1] 6.8% | [2] -12.1% | [3] 7.35% | [4] -8.7% | [5] -12.3% | [6] 3.55%

O=C(Nc1ccc(C(=O)CCl)cc1)Nc1ccc(C(=O)CCl)cc1
inactive: [1] 8.65% | [2] 14.1% | [3] 20.2% | [4] 0.35% | [5] 12.9% | [6] 14.6%

CC1CN(C(=O)Cn2cnc([N+](=O)[O-])n2)CC(C)O1 (configuration not stated)
inactive: [1] 7.65% | [2] 14.2% | [3] 2.75% | [4] 65.2% | [5] 29.8% | [6] 12.7%

COc1ccc(CNc2cnc3cc(N)ccc3n2)cc1OC
inactive: [1] -12.3% | [2] -34.5% | [3] -37.5% | [4] 3.15% | [5] -19.3% | [6] -16.4%

Cc1cccn(C(=O)c2ccccc2)c1=N
inactive: [1] -8.2% | [2] 4.1% | [3] 1.35% | [4] -41.7% | [5] -16.9% | [6] 29.3%

CC(=O)Nc1ccc(/C=C(\NC(=O)c2ccccc2)C(=O)NNS(=O)(=O)c2ccc(C)cc2)cc1
inactive: [1] 21.6% | [2] 17.7% | [3] -9.3% | [4] -5.5% | [5] -4.2% | [6] 21.4%

CCN(CC)Cc1cc(C(C)(C)CC)cc(-c2ccccc2)c1O
inactive: [1] -11.2% | [2] -33.6% | [3] -12.6% | [4] -24.9% | [5] 8.5% | [6] -4.1%

CC(C)=CCNC(N)=O
inactive: [1] 4.95% | [2] -3.8% | [3] -10.5% | [4] 11% | [5] 7.4% | [6] 2.15%

C1CCC2(CC1)CCCO2
inactive: [1] -6.3% | [2] 6.2% | [3] -0.9% | [4] 10.5% | [5] 23.6% | [6] 19.4%

CCc1onc(-c2noc(CC)c2C)c1C
inactive: [1] -5.35% | [2] 6.5% | [3] 0.25% | [4] -9.35% | [5] -1.5% | [6] 12.3%

O/N=C1\CCn2cccc21
inactive: [1] -12.1% | [2] 15.1% | [3] -18.2% | [4] 0.25% | [5] 19.4% | [6] -11.2%

N#CC(c1ccc(N)cc1)c1ccc(F)cc1 (configuration not stated)
inactive: [1] 15.6% | [2] -16.8% | [3] 22.2% | [4] 27.2% | [5] -0.6% | [6] 26.2%

c1ccc(CNCCNCc2ccccn2)nc1
inactive: [1] 25.4% | [2] 7.45% | [3] 16.1% | [4] -61.1% | [5] -1.15% | [6] 16.8%

O=c1[nH]c(=O)c2nc[nH]c(=O)c2[nH]1
inactive: [1] -8.55% | [2] -8.45% | [3] -4.2% | [4] -3.55% | [5] -11.6% | [6] -13.2%

O=CC(NC(=O)OCc1ccccc1)C(O)C(O)C(O)CO (configuration not stated)
inactive: [1] -15.3% | [2] 2.7% | [3] 1.75% | [4] -6.3% | [5] -15.9% | [6] -16.9%

C1=COC(C2NCCCN2)CC1 (configuration not stated)
inactive: [1] -5.9% | [2] 8.25% | [3] -2.6% | [4] -68.8% | [5] -26.5% | [6] -3.7%

Cc1cc(C)nc(NS(=O)(=O)c2ccc(NC(=O)c3ccc(Cl)c4c(Nc5ccc(S(=O)(=O)Nc6nc(C)cc(C)n6)cc5)c5ccccc5nc34)cc2)n1
inactive: [1] 28.1% | [2] 41.3% | [3] 27.8% | [4] 34.2% | [5] 27.8% | [6] 30.4%

O=C(O)c1cc(O)c(C(=O)O)cc1O
inactive: [1] -3.2% | [2] -9.15% | [3] -18.6% | [4] -15.2% | [5] -3.25% | [6] 0.3%

O=C(O)CCc1nc2c(n1-c1ccccc1)C(=O)c1ccccc1C2=O
inactive: [1] 38.2% | [2] 20.5% | [3] 34.6% | [4] 34.3% | [5] 37.6% | [6] 34.2%

Ic1ccccc1/C=C/c1ccccn1
inactive: [1] 14.6% | [2] 11.3% | [3] 28.7% | [4] -54.6% | [5] 31.8% | [6] -0.2%

CCCCNC(N)=O
inactive: [1] -21.1% | [2] -36.1% | [3] -21.9% | [4] -37.9% | [5] -2.2% | [6] -9.25%

O=[N+]([O-])c1ccc(/C=N\N=C\c2ccco2)cc1
inactive: [1] 1.85% | [2] 16.8% | [3] -4.35% | [4] -50.1% | [5] -9.9% | [6] 4.95%

Nc1ccncn1
inactive: [1] -20.9% | [2] -0.85% | [3] -2.45% | [4] -5% | [5] -4.35% | [6] -13.8%

CCSc1nc(N)c2c(-c3ccc(OC)c(OC)c3)c3c(nc2n1)CCCC3
inactive: [1] -32.6% | [2] -17.2% | [3] -39.5% | [4] -3.35% | [5] -15.8% | [6] -25.4%

C[N+]1(C)N=C([O-])N(c2ccccc2F)C1=O
inactive: [1] 7.15% | [2] -7.35% | [3] 2.7% | [4] -17.1% | [5] -2.15% | [6] -0.7%

CO/N=C1\C(C)(C)C(C)(C)C(C)(C)C1(C)SS(=O)(=O)O (configuration not stated)
inactive: [1] 23.6% | [2] 19.1% | [3] 12.6% | [4] 17.6% | [5] 20.8% | [6] 29.9%

CN(C)c1ccc(/C=C/c2ccccc2)cc1
inactive: [1] -3.6% | [2] -6.15% | [3] -8.95% | [4] -15.1% | [5] -16.2% | [6] 1.55%

CN(C)c1nc(=O)c2c(ccc3ccccc32)o1
inactive: [1] 26.2% | [2] 24.3% | [3] 7.6% | [4] 14.7% | [5] 0.55% | [6] -3.7%

Cc1c2c([nH]c(=O)c1C)C=CC(Br)C2Br (configuration not stated)
inactive: [1] -0.7% | [2] 0.55% | [3] 1.5% | [4] 3.2% | [5] 0.2% | [6] 6.95%

CCOC(=O)C(C#N)C1(O)C(=O)Nc2ccccc21 (configuration not stated)
inactive: [1] -4.65% | [2] -5% | [3] -6.7% | [4] 3.8% | [5] 0.55% | [6] 10.2%

N#Cc1c(N)[n+]([O-])c2c([n+]1[O-])CCCC2
inactive: [1] 11.4% | [2] 3.35% | [3] 7% | [4] -43.2% | [5] -14.8% | [6] -3.35%

CN1CNC(=O)c2n[nH]nc21
inactive: [1] -1.25% | [2] 34.5% | [3] -4.15% | [4] -21% | [5] 13.1% | [6] -2.7%

CCCOC(=O)CNC(=O)OC(C)(C)C
inactive: [1] 17.6% | [2] 14.8% | [3] 1.15% | [4] 0.55% | [5] -4.95% | [6] -4.35%

Cc1ccc(-n2c(C)nc3c(c(C)c(C)n3-c3ccccc3)c2=N)cc1
inactive: [1] 4.1% | [2] -0.75% | [3] 4.75% | [4] -19% | [5] 15.4% | [6] 6.65%

Cc1ccc(S(=O)(=O)N/N=C2\CCC3CC2C3(C)C)cc1 (configuration not stated)
inactive: [1] 1% | [2] 2.05% | [3] -14.2% | [4] -20.1% | [5] -6.05% | [6] 5.95%

Cc1cc(C)n2c(-c3ccccc3)nnc2c1
inactive: [1] 19.1% | [2] -7.2% | [3] -20.2% | [4] -7.05% | [5] 8.05% | [6] -8.85%

CCCC(O)c1ccccc1Cl (configuration not stated)
inactive: [1] 21.8% | [2] 18.9% | [3] 24.9% | [4] 16% | [5] -28.4% | [6] 5.3%
